# Screening data: PubChem, Broad Institute
# TcdB GH inh: inhibitors of Clostridioides difficile toxin B glycohydrolase; 350,000 compounds, 0.24% hits; TcdB glycohydrolase enzymatic assay, plate reader; P18177; AID 652162; inhibition, % at 9.99 µM; in the data active = inhibition above about 10%
# Target sequence (P18177 whole entry, looked up): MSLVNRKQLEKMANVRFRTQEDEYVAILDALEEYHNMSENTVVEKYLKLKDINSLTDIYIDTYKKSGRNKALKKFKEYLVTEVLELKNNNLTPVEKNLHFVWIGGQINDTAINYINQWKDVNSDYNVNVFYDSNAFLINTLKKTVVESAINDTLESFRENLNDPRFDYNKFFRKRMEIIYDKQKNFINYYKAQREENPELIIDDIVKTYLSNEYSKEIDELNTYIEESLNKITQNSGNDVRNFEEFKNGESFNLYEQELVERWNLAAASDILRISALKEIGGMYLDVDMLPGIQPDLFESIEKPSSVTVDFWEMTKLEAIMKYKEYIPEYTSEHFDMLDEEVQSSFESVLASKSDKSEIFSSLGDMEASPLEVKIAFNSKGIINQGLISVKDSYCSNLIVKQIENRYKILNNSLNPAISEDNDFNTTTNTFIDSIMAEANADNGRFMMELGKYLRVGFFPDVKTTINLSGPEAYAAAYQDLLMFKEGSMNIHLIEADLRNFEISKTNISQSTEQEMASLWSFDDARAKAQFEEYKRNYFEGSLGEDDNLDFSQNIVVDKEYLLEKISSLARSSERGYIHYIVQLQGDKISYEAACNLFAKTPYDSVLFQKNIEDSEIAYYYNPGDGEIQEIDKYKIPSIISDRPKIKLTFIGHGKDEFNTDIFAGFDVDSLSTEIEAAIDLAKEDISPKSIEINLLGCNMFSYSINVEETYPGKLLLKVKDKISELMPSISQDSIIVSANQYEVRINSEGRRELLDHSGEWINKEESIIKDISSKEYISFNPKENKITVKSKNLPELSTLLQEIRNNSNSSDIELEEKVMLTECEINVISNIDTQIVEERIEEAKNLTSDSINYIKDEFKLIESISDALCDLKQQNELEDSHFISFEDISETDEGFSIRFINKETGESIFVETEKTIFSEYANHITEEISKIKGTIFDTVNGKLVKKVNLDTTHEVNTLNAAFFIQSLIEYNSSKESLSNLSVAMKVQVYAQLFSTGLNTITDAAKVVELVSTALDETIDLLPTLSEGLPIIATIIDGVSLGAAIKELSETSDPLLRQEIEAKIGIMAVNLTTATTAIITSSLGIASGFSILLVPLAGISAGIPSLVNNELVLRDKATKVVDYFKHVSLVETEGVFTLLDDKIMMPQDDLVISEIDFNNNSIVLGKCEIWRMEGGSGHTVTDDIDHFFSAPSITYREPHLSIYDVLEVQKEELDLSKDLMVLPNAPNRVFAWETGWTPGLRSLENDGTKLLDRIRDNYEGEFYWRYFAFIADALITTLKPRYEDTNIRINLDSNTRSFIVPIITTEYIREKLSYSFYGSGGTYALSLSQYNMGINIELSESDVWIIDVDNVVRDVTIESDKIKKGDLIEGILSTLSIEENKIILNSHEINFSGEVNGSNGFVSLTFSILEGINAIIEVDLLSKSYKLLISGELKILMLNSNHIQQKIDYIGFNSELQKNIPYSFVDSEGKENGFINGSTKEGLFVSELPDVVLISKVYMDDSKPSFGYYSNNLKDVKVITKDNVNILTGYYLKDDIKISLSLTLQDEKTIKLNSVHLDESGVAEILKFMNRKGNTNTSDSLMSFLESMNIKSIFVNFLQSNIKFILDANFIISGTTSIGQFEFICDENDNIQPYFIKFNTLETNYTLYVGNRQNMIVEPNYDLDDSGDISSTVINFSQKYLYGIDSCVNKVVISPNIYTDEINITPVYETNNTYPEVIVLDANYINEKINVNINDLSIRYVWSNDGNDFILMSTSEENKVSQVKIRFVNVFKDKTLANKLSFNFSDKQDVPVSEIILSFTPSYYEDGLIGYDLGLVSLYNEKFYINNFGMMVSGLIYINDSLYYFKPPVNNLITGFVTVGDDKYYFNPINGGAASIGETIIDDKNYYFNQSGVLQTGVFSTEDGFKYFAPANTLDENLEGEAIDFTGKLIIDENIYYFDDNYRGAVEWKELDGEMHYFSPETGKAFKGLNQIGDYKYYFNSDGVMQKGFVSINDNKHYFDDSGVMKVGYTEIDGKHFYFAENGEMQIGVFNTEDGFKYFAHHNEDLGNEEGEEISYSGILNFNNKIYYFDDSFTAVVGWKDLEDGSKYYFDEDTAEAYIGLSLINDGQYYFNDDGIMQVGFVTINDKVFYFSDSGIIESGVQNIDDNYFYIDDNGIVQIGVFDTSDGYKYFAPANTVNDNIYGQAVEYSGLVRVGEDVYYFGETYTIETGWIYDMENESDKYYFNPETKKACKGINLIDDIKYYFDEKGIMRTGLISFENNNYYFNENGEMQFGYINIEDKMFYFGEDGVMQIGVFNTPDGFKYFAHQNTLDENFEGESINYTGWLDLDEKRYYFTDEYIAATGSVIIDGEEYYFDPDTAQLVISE
# BioA inh: blocks M. tuberculosis BioA enzyme activity | AID 602481 | 360,000 compounds, 0.096% hits | purified M. tuberculosis BioA enzyme, plate reader | inhibition, % at 9.99 µM; in the data active = inhibition above about 40%
# PrP UTR inh: inhibition of PrP 5' UTR reporter expression. inhibition, % (test concentration not listed). 340,000 compounds, 0.35% hits. cell-based PrP 5' UTR mRNA reporter, plate reader; in the data active = inhibition above about 52%; also: 0 = median of the neutral control wells
# Yp Topo-I inh: Y. pestis Topo-I inhibition via cleavage products. activity, % at 10 µM. 360,000 compounds, 0.064% hits. AID 504884. Y. pestis Topo-I cleavage product accumulation, plate reader; in the data active = activity above about 50%, passing the limit was not always enough
# An asterisk follows results filed as active; nt = no result shown; ! = not active in a repeat. Only some compounds are listed: those with a hit (about 0.57% of all), similar ones and a draw of the others.
SMILES,TcdB GH inh,BioA inh,PrP UTR inh,Yp Topo-I inh
CCC(=O)N(C)C[C@@H]1Oc2ncc(-c3ccccc3OC)cc2C(=O)N([C@@H](C)CO)C[C@H]1C,1,-1,nt,nt
Cc1cccc(C)c1OCC(O)Cn1ccnc1C (stereo unspecified),1,0,-10,-10
COc1cccc(Oc2ccc3nnc(C(F)(F)F)n3n2)c1,11*,nt,-11,6
Oc1ccc2c(ccc3[nH]cnc32)c1,17*,nt,-9,7
C[C@H]1CN([C@@H](C)CO)C(=O)Cc2cc(NC(=O)Nc3ccc4c(c3)OCO4)ccc2O[C@@H]1CN(C)CC1CCCCC1,2,2,nt,nt
C[C@@H]1CN([C@@H](C)CO)C(=O)c2cccc(NC(=O)NC3CCCCC3)c2O[C@H]1CN(C)CC1CCCCC1,0,-3,nt,nt
Nc1ccc(C(=O)c2ccc3c(c2)OCCO3)cc1N,14*,0,-78,-4
C=CCn1c(SCC(=O)c2ccc(OC)cc2)nnc1-c1cc2cccc(OC)c2o1,nt,-2,3,67*
C[C@@H]1CCCCO[C@H](CN(C)C(=O)Cc2ccccc2)[C@@H](C)CN([C@H](C)CO)C(=O)c2cc(NS(=O)(=O)c3ccc(F)cc3)ccc2O1,0,nt,nt,nt
COc1ccc(NC(c2ccccc2)c2ccncc2)cc1 (stereo unspecified),16*,0,-13,-3
C/C=C/c1ccc([C@@H]2[C@H](CO)N(C(=O)c3cnccn3)C23CN(C(=O)C2CC2)C3)cc1,0,nt,nt,nt
COC(=O)Cc1ccc(NC(=S)NCc2ccc(OC)cc2)cc1,23*,2,-31,5
COc1ccc(COC(=O)C2=C(C)NC(=O)NC2c2ccc(O)c(OC)c2)cc1 (stereo unspecified),3,2,-15,0
CC(OC(=O)C1CCN(c2ccc(C(F)(F)F)cn2)CC1)C(=O)c1ccccc1 (stereo unspecified),2,-1,9,26
CCCNC(=O)N1CC[C@@H]2[C@H]1c1cc(-c3ccc(OC)cc3)ccc1N(C)[C@H]2CO,4,nt,nt,nt
S=c1[nH]nc2ccccn12,26*,-1,-21,7
CCOC(=O)C1Oc2ccccc2C(c2ccc(C)cc2)=C1C(=O)OC (stereo unspecified),1,0,-13,39
CCCCN(C)c1c(C)nc2ccc(C(=O)NCc3cccs3)cn12,18*,0,nt,20
CCn1c(SCC(=O)OC)nnc1-c1ccccc1,20*,0,-20,3
Cc1ccc([N+](=O)[O-])cc1NC(=S)NC(=O)c1cccnc1,0,nt,-3,-4
C[C@H](CO)N1C[C@H](C)[C@H](CN(C)C(=O)Nc2ccc(C(F)(F)F)cc2)Oc2c(NS(C)(=O)=O)cccc2C1=O,1,0,nt,nt
CCCN(C)C[C@@H]1OCCCC[C@H](C)Oc2ccc(NC(=O)Nc3cccc4ccccc34)cc2C(=O)N([C@H](C)CO)C[C@@H]1C,0,nt,nt,nt
O=C(CSc1cccc2cccnc12)N/N=C/c1ccc(F)cc1,11*,nt,-17,1
CCCC(=O)Nc1ccc2c(c1)C(=O)N(C)C[C@H](OC)[C@H](C)CN(S(=O)(=O)c1cn(C)cn1)[C@@H](C)CO2,1,1,nt,nt
C[C@@H](NC(=O)C[C@@H]1CC[C@@H](NC(=O)Cc2ccccn2)[C@@H](CO)O1)c1ccccc1,-1,-2,nt,nt
SMILES,TcdB GH inh,BioA inh,PrP UTR inh,Yp Topo-I inh
CC=Cc1ccc2n(c1=O)C[C@H]1[C@H](CO)[C@@H](C(=O)NCC3CC3)N(C(C)=O)[C@@H]21 (mixture of isomers),0,nt,nt,nt
Cc1cccc(-c2n[nH]c(=S)n2/N=C/C=C/c2ccco2)c1,10*,3,-30,-6
O=C(C[C@H]1C=C[C@@H](NC(=O)c2cccnc2)[C@@H](CO)O1)NCc1ccc(Cl)c(Cl)c1,0,-2,nt,nt
CCCCn1c(=S)[nH]c2c(=O)n(C)c(=O)n(C)c21,52*,0,nt,1
O=C(N/N=C/c1ccc(O)cc1)c1cccc(N/N=C/c2ccc(O)cc2)c1,2,-1,8,-19
Cc1ccc(S(=O)(=O)Nc2cccnc2Oc2ccc(Cl)cc2)cc1,14*,nt,-7,-5
CC(C)(C)C1CCc2nc(NC(=O)Cc3cn4ccsc4n3)sc2C1 (stereo unspecified),nt,3,-45,62*
Cc1noc(C)c1COC(=O)CCCOc1ccc(Cl)cc1Cl,nt,-1,-7,61*
CNC(=O)C1Cc2c(-c3ccccc3Oc3ccccc3)ccnc2O1 (stereo unspecified),13*,1,nt,13
CO[C@H]1CN(C)C(=O)c2cc(NC(=O)C3CC3)ccc2OC[C@@H](C)N(Cc2ccncc2)C[C@H]1C,0,3,nt,nt
C[C@H]1CCCCO[C@H](CN(C)C(=O)c2ccccc2)[C@@H](C)CN([C@@H](C)CO)C(=O)c2cc(NC(=O)CCCN(C)C)ccc2O1,0,0,nt,nt
COc1ccc(C(=O)COC(=O)c2ccc(OC)c(OC)c2)cc1OC,42*,0,3,6
CCn1c(=O)n(C)c2c(=O)n(C)c(=O)n(C)c21,0,-1,8,-3
O=C(Nc1ccccc1SC(=O)c1ccccc1)c1ccccc1,2,0,nt,16
COc1ccc(NC(c2ccccc2)P(=O)(Oc2ccccc2)Oc2ccccc2)cc1 (stereo unspecified),-1,nt,-18,10
COc1cc(/C=N/NC(=O)c2nnn(-c3nonc3N)c2C(C)C)ccc1O,13*,3,-20,-7
COc1ccc(/C=C(/C#N)C(=O)Nc2ccc(O)cc2)cc1C(=O)O,18*,nt,-15,-5
Cc1cccc(Cc2c(C)nc3nc(SCC(=O)NCc4ccco4)nn3c2C)c1,nt,39,-21,24
COCC(=O)N1CC[C@@H]2[C@H]1c1cc(-c3cccc(OC)c3)ccc1N(C)[C@H]2CO,13*,nt,nt,nt
COc1ccccc1-c1ccc2c(c1)O[C@H](CN(C)C(C)=O)[C@H](C)CN([C@@H](C)CO)S2(=O)=O,0,4,nt,nt
CCOC(=O)C1=C(C)NC2=C(C(=O)CCC2)C1c1coc2ccccc2c1=O (stereo unspecified),2,-1,-14,0
Cc1ccc2oc(/N=C(\N)NC(=O)C3CC3)nc2c1,0,-1,-34,2
COc1cc(/C=N/n2c(-c3ccccc3)n[nH]c2=S)ccc1O,18*,nt,-22,0
Cc1cc2c(c(=O)n1Cc1cccnc1)C(c1ccccc1)C(C#N)=C(N)O2 (stereo unspecified),nt,48*,-21,-1
Cc1cccc(-n2nnc(C(=O)NCc3ccccc3Cl)c2N)c1,11*,1,-17,4
SMILES,TcdB GH inh,BioA inh,PrP UTR inh,Yp Topo-I inh
C[C@H](CO)N1C[C@H](C)[C@H](CN(C)Cc2ccc3c(c2)OCO3)Oc2c(NC(=O)c3nc4ccccc4s3)cccc2C1=O,0,nt,nt,nt
CO[C@@H]1CN(C)C(=O)c2cc(NC(=O)NC(C)C)ccc2OC[C@H](C)N(S(C)(=O)=O)C[C@H]1C,-2,nt,nt,nt
Oc1ccc(Cc2ccc(Cl)cc2)c(O)c1,10*,3,-10,-1
CCOC(=O)c1ccc(N=c2sc(C(=O)OC)cc(=O)n2CCCN2CCOCC2)cc1,11*!,0,-21,26
CC(=C/c1ccc(C(C)C)cc1)/C=N/NC(=O)CSc1ccccn1,0,nt,-58,61*
CC=Cc1ccc2n(c1=O)C[C@H]1[C@H](CO)[C@@H](C(=O)NC3CCC3)N(CCC)[C@@H]21 (mixture of isomers),0,nt,nt,nt
